Screening results deposited in PubChem by National Center for Advancing Translational Sciences (NCATS).
FBPA Giardia inh = Giardia lamblia aldolase inhibition; AID 2451; hit rate 0.71% among 290,000; Potency, µM (doses to about 59.6 µM), without a hit: at the highest dose activity, negative = inhibition, most hits filed as inhibitors; A8B2U2; purified Giardia FBPA; further: potency means the concentration at half of the fitted maximal effect; on the % scale 0 is the no-effect control and ±100 the full control effect; nearly all actives have a fitted effect of over 55% in size
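40 nM FBPA preincubated 10 min at RT with compound (up to 57.5 uM final), then substrate plus GAPDH/TPI/NAD/arsenate coupling and diaphorase/resazurin added. Fluorescence read after 20 min at RT, 525/598 nm.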
RE007 growth inh = less growth of the S. pombe RE007 Vpr strain | S. pombe RE007 Vpr strain, BacTiter-Glo ATP luminescence, 24 h | Potency, µM (top dose mostly 92.2 µM), for the others: at the highest dose activity change, negative = less growth, usual class: inhibitors | hit rate 0.21% among 360,000 | AID 651644; active means well fitted falling curve with a large enough effect; inconclusive means small, poorly fitted or top-dose-only effect; inactive means no such curve, though single readings can be large or run the other way; further: potency means the concentration at half of the fitted maximal effect; on the % scale 0 is the no-effect control and ±100 the full control effect; nearly all actives have a fitted effect of over 50% in size
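Fission yeast strain RE007, carrying one chromosomally integrated HIV-1 vpr copy, was seeded at OD 0.01 in PMG+AL medium with 23 nL pinned compound. After 24 h at 30 °C and 99% humidity, viability was read by BacTiter-Glo luminescence.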
LmPK inh = inhibitors of Leishmania mexicana pyruvate kinase; Q27686; purified LmPK, Kinase-Glo ATP luminescence, 1 h; Potency, µM (series often up to 57.5 µM), for inactives: at the highest dose activity change, negative = inhibition, actives largely listed as inhibitors; hit rate 0.37% among 290,000; AID 1721; further: potency means the concentration at half of the fitted maximal effect; on the % scale 0 is the no-effect control and ±100 the full control effect
Target sequence (Q27686 whole entry, looked up): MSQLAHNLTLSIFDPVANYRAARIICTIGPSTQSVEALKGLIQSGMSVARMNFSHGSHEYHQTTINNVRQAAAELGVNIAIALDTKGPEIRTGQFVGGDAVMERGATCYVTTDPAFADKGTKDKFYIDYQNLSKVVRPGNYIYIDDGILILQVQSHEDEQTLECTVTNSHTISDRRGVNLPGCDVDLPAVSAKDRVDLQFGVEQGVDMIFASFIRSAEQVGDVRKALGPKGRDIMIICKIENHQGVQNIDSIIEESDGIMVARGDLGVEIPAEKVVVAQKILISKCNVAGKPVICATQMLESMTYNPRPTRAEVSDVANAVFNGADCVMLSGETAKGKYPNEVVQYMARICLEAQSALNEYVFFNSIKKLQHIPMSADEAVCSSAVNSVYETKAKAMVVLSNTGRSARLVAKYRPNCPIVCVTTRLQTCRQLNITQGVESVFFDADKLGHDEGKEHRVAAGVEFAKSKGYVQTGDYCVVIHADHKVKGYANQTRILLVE
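ATP generated from ADP (0.1 mM) and PEP (0.5 mM) by 0.1 nM LmPK over 1 h at room temperature (pH 7.2 imidazole buffer) was detected by coupled luciferase luminescence. Values were normalized to uninhibited and no-enzyme wells.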
Cycloheximide cs = affects cycloheximide protein synthesis inhibition readout, counter-screen | max response, % | AID 2314 | cell reporter, cycloheximide protein synthesis inhibition counterscreen | hit rate 12% among 300,000; in the data active means max response mostly above about 13%, no sharp cut-off; inactive means mostly below about 14%; further: read at 38.3 µM for the half of the compounds with a filed dose; 0% is about no effect
Shiga toxin inh = inhibitors of Shiga toxin in Vero cells. Vero cells, Shiga toxin protein synthesis inhibition reporter. inhibition, % at 38.7 µM. hit rate 9.2% among 290,000; in the data active means inhibition mostly above about 28%, no sharp cut-off; inactive means mostly below about 43%; further: 0% is about no effect
TbPYK inhibitor = T. brucei pyruvate kinase inhibition. Q57TT1. TbPYK enzyme, Kinase-Glo Plus ATP luminescence, 45 min. Potency, µM (highest dose often 76.8 µM), for the others: top-dose activity, negative = inhibition, actives largely listed as inhibitors. hit rate 0.12% among 410,000; further: potency means the concentration at half of the fitted maximal effect; on the % scale 0 is the no-effect control and ±100 the full control effect; nearly all actives have a fitted effect of over 50% in size
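Assay buffer: 50 mM TEA pH 7.2, 100 mM KCl, 10 mM MgCl2, 0.05% BSA, 0.01% Tween-20. Pyruvate kinase from T. brucei plus substrate met compound, then ADP (130 uM final). Luminescence was read post 45 min RT.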
* hit, by the source's call; u = inconclusive; x = no result shown; [ ] = another dose, or the depositor's remark. The entries come from a sample that favours hits as a whole. Unless noted, the call rests on the fitted dose curve; in most records, active means well fitted curve in the direction sought with a large enough effect; inconclusive means small, poorly fitted or top-dose-only effect, or another doubt; inactive means no such curve, though single readings can be large; an effect the other way counts as inactive or inconclusive.

SMILES | FBPA Giardia inh | RE007 growth inh | LmPK inh | Cycloheximide cs | Shiga toxin inh | TbPYK inhibitor
CN(C(=O)c1cccc(NC(=O)Cc2cccc(NC(=O)C3CCN(C(=O)c4ccccc4)CC3)c2)c1)C1CC1 | x | 0% | x | x | x | 3%
COc1ccccc1CNC(=O)COC(=O)COc1ccccc1Cc1ccccc1 | x | -21% | x | x | x | 0%
O=C(Cc1ccc(Br)cc1)N/N=C/c1ccc(-c2cccc(C(=O)O)c2)o1 | 15% | 9% | 9% | 31* | 102* | -1%
Cc1csc(NC(=O)Nc2cccc(Cl)c2)n1 | -4% | -23% | 6% | 30* | 86* | 3%
O=C(Nc1ccc2[nH]ccc2c1)c1cccs1 | -2% | -20% | -26% | 27* | 55* | -10%
O=C(CCc1ccc(S(=O)(=O)NC2CCCCC2)cc1)NCc1cccnc1 | 3% | 6% | 1% | 15* | 31 | 4%
CC(=O)c1ccccc1OCC(O)Cn1c(CO)nc2ccccc21 (centres undefined) | x | x | x | x | x | 8%
CC(=O)Nc1ccc(N2C(=O)c3cccc4c(O)ccc(c34)C2=O)cc1 | u | x | -1% | -4 | 4 | -3%
Cc1ccc2cccc(OCCCOc3ccccc3F)c2n1 | 12% | -27% | 9% | 25* | x | 2%
COc1ccc(C(=O)N/N=C(\C)CC(=O)Nc2ccc3ccccc3c2)c(OC)c1 | x | 0% | -1% | 13* | 15 | -10%
O=C(CCc1ccccc1)NCC(=O)N/N=C/c1ccc2c(c1)OCO2 | 2% | 0% | -8% | 19* | 53* | 4%
COc1cccc(C(=O)NCCn2ccc3ccccc32)c1 | 3% | 26% | -13% | 25* | 45* | 4%
Cc1ccc(-n2c(CC#N)n[nH]c2=S)c(C)c1 | u | -3% | u | 7 | 32 | u
Cc1ccc2c(CNCc3ccco3)cc(=O)oc2c1 | 2% | 1% | 5% | 38* | 55* | 7%
CO/N=C/CC(=O)c1ccc([N+](=O)[O-])c(CS(=O)(=O)c2ccc(Cl)cc2)c1 | -8% | x | -1% | 2 | 2 | 2%
CC(C)C(=O)Nc1ccc(NC(=O)c2cccs2)cn1 | u | 20% | -13% | 50* | 114* | -4%
COc1ccc(Cl)cc1S(=O)(=O)Nc1ccc2[nH]c(=O)[nH]c2c1 | x | x | x | x | x | -12%
CC(C)(C)c1ccc(/C=C/C(=O)Nc2cccnc2)cc1 | 0% | -14% | -2% | 29* | 70* | 6%
CC1(C(=O)Nc2nc3ccccc3s2)CC1(Br)Br (centres undefined) | 19% | -9% | 2% | 44* | 94* | -7%
COc1ccc(-c2csc(-n3ncc(C(=O)O)c3C(F)(F)F)n2)cc1 | 18% | 5% | 0% | 74* | 135* | 0%
O=C(NC1CC1)c1ccc(COc2ccc(F)cc2)o1 | -3% | 0% | -5% | 14 | 25 | 3%
CN(C)c1ccc(/C=C2\CCCCC2=O)cc1 | -3% | -26% | -16% | 14* | 28 | -5%
Brc1ccc(C2=NC(Cc3ccccc3)CO2)cc1 (centres undefined) | 1% | 10% | -3% | 52* | 77* | 1%
Cc1ccc(-c2nn(-c3cccc([N+](=O)[O-])c3)c3c2cnc2ccc(F)cc23)cc1 | x | x | x | x | x | -2%
COc1ccc(NC(=O)CCC(=O)c2cccs2)cc1Cl | 5% | 4% | 4% | 9.5* | 11 | 4%
SMILES | FBPA Giardia inh | RE007 growth inh | LmPK inh | Cycloheximide cs | Shiga toxin inh | TbPYK inhibitor
Cc1ccc(NC(=S)NCC23C=CC(O2)C2C(=O)N(c4ccc(C)cc4)C(=O)C23)cc1 (centres undefined) | -4% | 8.9µM* | 2% | 56* | 7 | -13%
Cc1cc(=O)n2cc(-c3ccccc3)nc2[nH]1 | -10% | 1%[3.69 µM] | -12% | 22* | 0 | x
Cc1ccc(N=C2NC(=O)/C(=C/c3cccn3C)S2)cc1 | -6% | 0% | -1% | 37* | 79* | -4%
CCCS(=O)(=O)NCCc1cc2ccc(C)cc2[nH]c1=O | -3% | 4% | 2% | 12* | 28* | 1%
O=C(O)c1cc2c([nH]c1=O)CCCC2 | 7% | 16% | 1% | -3 | -3 | 2%
Cc1cc(C)c2c(CN3CCCCCCC3)cc(=O)oc2c1 | x | -19% | x | x | x | 4%
O=C(N/N=C/c1ccccc1O)c1cccc(C(F)(F)F)c1 | -21% | 9% | 3% | 16 | 48* | -20%
Nc1ccc(-c2cnc[nH]2)cc1[N+](=O)[O-] | -7% | -6% | -5% | 12* | 26 | -4%
